Assay outcomes as filed in PubChem.
The list is not random: actives were taken first. Their share in the collection is about 17%.
DT40 TDP1 CPT – DT40-hTDP1 cell growth loss with CPT | chicken DT40 Tdp1-/-;hTDP1 cells + 20 nM CPT, ATP luminescence, 48 h | Potency, µM (series often up to 46.2 µM), inactives show at the highest dose activity change, negative = growth inhibition, hits mostly inhibitors | 420,000 compounds, 12% hits | AID 686979; further: on the % scale 0 is the no-effect control and ±100 the full control effect; nearly all actives have a fitted effect of over 55% in size
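Cell growth measured by CellTiter-Glo luminescence after a minimum 48 h, 37 C compound exposure with 20 nM CPT in Tdp1-knockout DT40 cells stably expressing hTDP1, seeded 400/well; qHTS titration format.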
HT1080 IDH1KD tx – toxicity to HT-1080 IDH1 knockdown cells (counter line). 360,000 compounds, 2% hits. HT-1080 IDH1 knockdown viability, ATP luminescence, 48 h. Potency, µM (titrated, usually from 46.1 µM), without a hit: at the highest dose activity, negative = toxicity, hits mostly cytotoxic. AID 686971;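 further: 0% = DMSO wells and -100% = cell-free medium wells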
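Viability of IDH1-knockdown HT-1080 fibrosarcoma cells was assessed by CellTiter-Glo after 48 h at 37 °C with titrated compound; concentration-effect curves were classified by fit quality and response size.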
TDP1 cell noCPT – qHTS for Inhibitors of human tyrosyl-DNA phosphodiesterase 1 (TDP1): qHTS in cells in absence of CPT; DT40 Tdp1-/- hTDP1 cells, no CPT, ATP luminescence, 48 h; Potency, µM (top dose mostly 46.2 µM), without a hit: at the highest dose activity change, negative = growth inhibition, actives largely listed as inhibitors; 420,000 compounds, 15% hits; further: on the % scale 0 is the no-effect control and ±100 the full control effect; nearly all actives have a fitted effect of over 55% in size
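Seeded 400 DT40-hTDP1 cells/well (vehicle DMSO, no 20 nM CPT); pinned compounds; ≥48 hr at 37 °C; CellTiter-Glo luminescence as viability measure.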
HT1080-NT tox – kills 2HG-producing HT-1080-NT fibrosarcoma cells; Potency, µM (titrated, usually from 46.1 µM), for the others: at the highest dose activity, negative = less viability, actives largely listed as cytotoxic; AID 686970; HT-1080-NT fibrosarcoma viability, CellTiter-Glo ATP luminescence, 48 h; 360,000 compounds, 1.6% hits;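 further: NT is the 2HG producing partner of a matched IDH1 knockdown line; 0% = DMSO-treated cells and -100% = media-only wells without cells; nearly all actives have a fitted effect of over 55% in size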
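HT-1080-NT; 750 cells/well; 5% FBS RPMI; 48 h compound, 37 degrees C; CellTiter-Glo luminescence; curve fitting and curve-class assignment.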
TGFb SMAD3 inh – TGF-b pathway inhibition; HepG2 CAGA-GFP TGF-b/SMAD3 reporter, GFP fluorescence, 18 h; TGF-beta stimulated, 500 pg/mL final; Potency, µM (series often up to 46.1 µM), without a hit: at the top dose activity, negative = inhibition, most hits filed as inhibitors; 410,000 compounds, 1.2% hits; further: on the % scale 0 is the no-effect control and ±100 the full control effect; nearly all actives have a fitted effect of over 65% in size
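TGF-beta reporter screen: HEPG2 CAGA-GFP, 1% FBS, 500 pg/mL TGF-beta final, 18 h; per-cell GFP summed per well; curves fitted and categorized by class.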
HepG2 viability – HepG2 cytotoxicity, counter-screen for TGF-b inhibitors | Potency, µM (highest dose often 46.1 µM), inactives show at the highest dose activity change, negative = cytotoxicity, hits mostly cytotoxic | AID 588856 | 410,000 compounds, 0.76% hits | HepG2 CAGA-GFP viability, ATP luminescence, 18 h
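HepG2 CAGA-GFP cells (1000/well, DMEM with 1% FBS) received compound, then TGF-beta at 500 pg/mL final, and were incubated 18 hours at 37 degrees C. Viability was read by CellTiter-Glo luminescence. Media-only wells were set as complete cell-killing and DMSO as no toxicity.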
* marks the source's active call; other numbers are inactive results; ? = inconclusive; · = no result given. The call rests on the fitted dose curve; in most records, active means well fitted curve in the direction sought with a large enough effect; inconclusive means small, poorly fitted or top-dose-only effect, or another doubt; inactive means no such curve, though single readings can be large; an effect the other way counts as inactive or inconclusive. Potency means the concentration at half of the fitted maximal effect.

SMILES | DT40 TDP1 CPT | HT1080 IDH1KD tx | TDP1 cell noCPT | HT1080-NT tox | TGFb SMAD3 inh | HepG2 viability
CCOCCCNC(=O)CN1C(=O)CCn2nc(-c3cccn3C)cc21 | 8% | · | 7% | · | 1% | -5%
Cc1cc(N2CCCCC2)nc(N2CCCCC2)n1 | ? | 2% | ? | 5% | ? | 0%
CCN(CC(=O)Nc1c(F)cccc1F)C(=O)CCNS(=O)(=O)c1ccccc1C(F)(F)F | 9% | 10% | -1% | 2% | -15% | -4%
CCOC(=O)c1[nH]c(C)c(C(=O)N2CCN(c3ccccc3)CC2)c1C | -19% | -25% | ? | 3% | -15% | -1%
COc1ccccc1S(=O)(=O)N1CCN(c2nc(-c3cccs3)nc3ccccc23)CC1 | 10µM* | 0% | 7.9µM* | 7% | · | ·
CCOC1=C2CN(S(=O)(=O)c3ccc(C)cc3)[C@H](c3cccc4ccccc34)C[C@H]2[C@H]2C(=O)N(c3ccccc3)C(=O)[C@H]2C1 | 10% | 3% | 7% | 25% | 0% | -40%
CC(=O)Nc1ccc(S(=O)(=O)NC2CC(=O)N(c3ccc(C)cc3)C2)cc1 (stereo not drawn) | 14% | 3% | -6% | 6% | 5% | -10%
CCN(CC)CCN(C(=O)c1ccccc1OC)c1nc2ccc(F)cc2s1 | ? | -11% | ? | -8% | ? | -58%
CCn1c(NCCO)nc2c(c1=O)C(C)(CC)Cc1ccccc1-2 (stereo not drawn) | ? | -29% | 16µM* | ? | 0% | 11%
O=C(/C=C/c1cccs1)NC(=S)NNC(=O)c1ccccc1O | 5.2µM* | ? | 4.6µM* | -19% | -18% | -20%
Cc1cc(C)c(OCC(=O)N2CC=C(c3ccccc3)CC2)c(C)c1 | -13% | -1% | 8% | -4% | -6% | 1%
COC(=O)c1cccc(/C=N/NC(N)=S)c1O | 0.18µM* | 8% | 0.26µM* | ? | ? | -51%
CCn1c(NCc2cc(Br)ccc2NS(=O)(=O)c2ccc(C)cc2)nc2ccccc21 | ? | -22% | ? | -24% | ? | -22%
CC(Oc1cccc(Cl)c1)C(=O)Nc1nc(-c2ccccn2)cs1 (stereo not drawn) | 3.3µM* | -26% | 5.2µM* | ? | ? | 12%
Cc1nc(-c2cccc(S(=O)(=O)N3CC(C)CC(C)C3)c2)cs1 (stereo not drawn) | ? | -2% | 13µM* | 4% | ? | 1%
Cc1cccc(NC(=S)N2CCN(c3cc(C)ccc3C)CC2)c1 | ? | 9% | ? | 1% | 16% | 3%
COc1ccc(OC)c(NC(=O)Nc2cccc(OCc3cc(=O)n4cc(C)ccc4n3)c2)c1 | 8.2µM* | · | 18µM* | · | ? | 1%
COc1ccc(CNc2nc3c(c(=O)n(Cc4ccc(Br)cc4)c(=O)n3C)n2C)cc1 | ? | ? | 21µM* | ? | -5% | 1%
Cc1c(-c2ccccc2)[n+](=O)c(-c2ccc(Cl)cc2)c(C)n1[O-] | 14% | 0% | -19% | 6% | 1% | -3%
COc1ccc(-c2cc(-c3nc4ccccn4c3NCc3ccccc3)ccc2OC)cc1 | ? | ? | ? | ? | ? | -15%
COc1ccc(Cl)c(-c2cc(C(=O)Nc3ccc(C)c(NS(C)(=O)=O)c3)[nH]n2)c1 | ? | ? | ? | -15% | 23% | -27%
CCC(=O)N1c2nc(-c3ccco3)nn2C2(CCCCC2)[C@@H]2CCCC[C@@H]21 | ? | · | ? | · | -29% | -21%
O=C1CC(c2ccccc2)Cc2[nH]c(=O)c(C(=O)Nc3cccc(Cl)c3)cc21 (stereo not drawn) | -18% | · | -27% | · | 0% | 17%
Cc1cccc(-c2nc(CCNC(=O)Cc3ccc(F)cc3)cs2)c1 | ? | · | 23µM* | · | 0% | -9%
CCC1CN(S(=O)(=O)c2cc(-c3cc(C)no3)ccc2OC)c2cc(Cl)ccc2O1 (stereo not drawn) | ? | · | ? | · | -6% | -7%
SMILES | DT40 TDP1 CPT | HT1080 IDH1KD tx | TDP1 cell noCPT | HT1080-NT tox | TGFb SMAD3 inh | HepG2 viability
CC1CC(C)CN(c2oc(-c3ccc(OCc4ccccc4Cl)cc3)nc2C#N)C1 (stereo not drawn) | -11% | · | ? | · | 1% | -2%
O=C(COC(=O)c1ccc(Cl)c([N+](=O)[O-])c1)NC1CCCC1 | -20% | 1% | 10% | 2% | -8% | -29%
CCc1nc2ccc(C(=O)Nc3cccc(OC)c3)cn2c1N(CC)CCOC | 13µM* | 14% | 18µM* | -8% | -15% | -74%
CC(C)(C)n1nnnc1C(c1ccccc1)N1CCN(c2ncccn2)CC1 (stereo not drawn) | 1% | 1% | -22% | 18% | · | ·
Cn1c(=O)c2[nH]c(CCCCCCCCc3nc4ccccc4[nH]3)nc2n(C)c1=O | 7.3µM* | -16% | 5.2µM* | ? | ? | -33%
O=C(Nc1ccc(CN2CCCCC2)cc1)Nc1ccc(Br)cc1Cl | 18µM* | -13% | 16µM* | -10% | 26% | 0%
CCOC(=O)C1(CC2CCCCO2)CCN(Cc2nccn2-c2cccc(C)c2)CC1 (stereo not drawn) | ? | 7% | ? | -6% | ? | -36%
CCN(C(=O)COC(=O)c1ccccc1SCC(=O)NC1CCCCCCC1)C1CCS(=O)(=O)C1 (stereo not drawn) | -9% | 11% | -27% | -6% | -4% | -1%
CS(=O)c1ccccc1-c1nc(-c2cccc(Cl)c2)no1 (stereo not drawn) | ? | -15% | 16µM* | -12% | -13% | 4%
FC(F)(F)c1ccccc1-c1ccc2ncnc(NC3CC3)c2c1 | 23µM* | · | 21µM* | · | · | ·
COc1ccc(-c2noc(COc3ccc(Br)cc3C)n2)cc1OC | ? | · | ? | · | 0% | -75%
CCOC(=O)c1c(NC(=O)CN2CCCc3ccccc32)sc(C(C)=O)c1C | ? | -3% | 21µM* | -3% | -8% | 8%
COc1ccc(OC)c(NC(=O)c2cccc(S(=O)(=O)N(Cc3ccccc3)c3ccccc3OC)c2)c1 | 6.5µM* | 13% | ? | 7% | 3% | 4%
C/C(=C\c1ccco1)C1C(C#N)=C(N)OC2=C1C(=O)CC(C)(C)C2 (stereo not drawn) | 26µM* | 7% | ? | 3% | ? | -7%
COc1ccc2c(c1)C1(Nc3ccccc3-c3nc4ccccc4n31)C(=O)N2C (stereo not drawn) | ? | -19% | 21µM* | -18% | 13% | 4%
COc1ccc(NC(=O)CN2c3cccc4cccc(c34)S2(=O)=O)cc1OC | ? | -4% | 7.3µM* | -8% | -8% | -21%
